# Assay results: the supplement of paper PMC3334620
# The full ranking holds about 33,000 sequences; the median of “E-score (-0.5 to 0.5)” is about -0.032, and the highest 2% start at about 0.36. For the sample, the highest values were picked, then their nearest neighbours and some sequences at random.
# Biological target: T1, Sko1 (UniProt Q02100)
# T1 sequence: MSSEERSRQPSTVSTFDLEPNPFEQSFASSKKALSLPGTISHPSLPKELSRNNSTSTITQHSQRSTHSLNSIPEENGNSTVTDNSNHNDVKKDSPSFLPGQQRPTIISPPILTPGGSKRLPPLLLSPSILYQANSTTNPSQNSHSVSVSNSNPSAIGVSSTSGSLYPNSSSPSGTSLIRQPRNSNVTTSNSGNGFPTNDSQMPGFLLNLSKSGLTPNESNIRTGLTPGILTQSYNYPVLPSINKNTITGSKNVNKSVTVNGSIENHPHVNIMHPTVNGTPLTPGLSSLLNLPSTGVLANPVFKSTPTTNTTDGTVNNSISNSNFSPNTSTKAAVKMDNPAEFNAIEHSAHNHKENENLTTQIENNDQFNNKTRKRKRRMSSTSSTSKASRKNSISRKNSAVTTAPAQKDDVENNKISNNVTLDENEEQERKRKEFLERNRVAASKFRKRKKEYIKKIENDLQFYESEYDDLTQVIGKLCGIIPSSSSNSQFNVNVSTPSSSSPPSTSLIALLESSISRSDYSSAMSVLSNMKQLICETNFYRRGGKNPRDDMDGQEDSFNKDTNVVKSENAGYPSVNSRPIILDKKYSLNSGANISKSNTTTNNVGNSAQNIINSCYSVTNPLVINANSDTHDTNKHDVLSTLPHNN
# Assay: PBM E-score (8-mer binding enrichment) (E-score (-0.5 to 0.5)); higher = stronger / more preferred TF binding
# Conditions: protein concentration: 200 nM; construct: GST-full length
# Experimental: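 Universal 'all 10-mer' protein binding microarrays (Agilent AMADID 015681) probed with GST-tagged S. cerevisiae TFs (full-length or DBD) made by in vitro transcription/translation (PURExpress), about 100-200 nM. Bound TF was detected with fluorescent anti-GST. Each ungapped 8-mer (which stands for itself and its reverse complement) is scored by the PBM enrichment score (E-score), a modified Wilcoxon-Mann-Whitney statistic from -0.5 to +0.5, computed with the Universal PBM Analysis Suite. Scale: above 0.35 generally sequence-specific binding.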
row,Sequence,PBM E-score
1,ACTACGAA,0.289
2,CCGTACGA,0.0901
3,ACGTAACG,0.469
4,CCTATTTC,0.0978
5,CGTACGGC,0.251
6,CGTTACGA,0.349
7,CACTTACC,0.109
8,GACTTTGC,-0.117
9,AAGTAAGC,0.0436
10,ACCTGCAT,-0.13
11,CGACGTCC,0.169
12,GTCGTAAC,0.267
13,AGCTCAAC,-0.147
14,AGCGTCAG,0.154
15,GAACGTCC,0.117
16,AAACAGTA,0.14
17,CTCACGAA,0.138
18,TGTCACAA,0.133
19,GTGAGCCA,-0.0673
20,AGCGCGAT,-0.0488
21,CTACGAAA,0.214
22,GCGCGTAA,0.336
23,CCCTATGA,0.0198
24,CGCTGTCC,-0.0275
25,CCCTCATC,-0.29

row,Sequence,PBM E-score
1,CCGATGAA,-0.198
2,ATAATTAC,0.376
3,CGGCGTCA,0.241
4,CCTGACGA,0.24
5,AACACGTG,0.395
6,ACATCACA,0.313
7,CATATCCA,-0.129
8,ACGACGGA,0.0966
9,CAGTCATA,0.0103
10,CTTTCATA,0.257
11,AGTGTGGG,-0.197
12,GGGACGAA,-0.164
13,CACACGGA,-0.167
14,CCGTTATC,-0.00855
15,ACGTGACC,0.292
16,AAGTCACG,0.126
17,AGATGACG,0.476
18,AATACGAC,0.22
19,CGATGGGA,-0.0417
20,ACGTGAAG,0.326
21,GGTACGTA,0.454
22,CCGCGTCG,-0.127
23,AGGACGTC,0.363
24,GGAACGGA,-0.185
25,TATAACGA,0.186

row,Sequence,PBM E-score
1,ACCTTGTG,-0.0718
2,ACAAGGGT,-0.0251
3,CCGTCTTA,0.00816
4,CCGTCAAG,-0.0482
5,CATATGAG,-0.0409
6,ATAACGGA,0.0991
7,GCAGAACC,-0.16
8,AGGTACTG,-0.125
9,ATAACGTC,0.425
10,ACAACGAA,0.0922
11,CCGTAAGG,-0.15
12,GATACGAA,0.227
13,GCATGCCA,-0.187
14,ACGTTAGC,0.352
15,ACGTCTAT,0.338
16,ACATTACT,0.0825
17,AATGGGAC,-0.215
18,AGGACGAC,-0.114
19,TAACGTCA,0.48
20,AACGTATT,0.434
21,ACATCATG,0.393
22,AGTCACCC,-0.145
23,GTGGTTAA,0.205
24,CGCTAAAA,-0.102
25,AACTGGTC,-0.112

row,Sequence,PBM E-score
1,CCCTACCA,-0.0655
2,ACACGTCG,0.335
3,CCGTCTAC,0.0306
4,CACTGACG,0.424
5,GTTACTGA,0.173
6,AAAGGTGA,-0.09
7,GTAGGCTA,0.0728
8,GACCTCGC,-0.122
9,ATGCCCTG,-0.17
10,ATCGTCAA,0.287
11,ACACGCAA,0.376
12,ACTGGTTA,0.0712
13,ACGTATCT,0.419
14,CAGTCTTC,-0.187
15,CTGCAATC,-0.0429
16,CAGGGAAG,-0.212
17,AATACGGG,-0.111
18,CGTTACGC,0.362
19,ATCGTCTC,-0.0603
20,ATAATGAG,0.114
21,CAACGTAG,0.354
22,GATGACCC,-0.0957
23,ATTGTTAG,0.0985
24,TCACGACA,0.212
25,ACGTCAGT,0.469

row,Sequence,PBM E-score
1,ATCACGTG,0.411
2,TACTAGAA,0.124
3,ACCGTTCC,-0.0907
4,ATTCGACA,-0.09
5,AATGCGTC,0.185
6,CGAGTATA,-0.0254
7,CGTAATGA,0.461
8,GGACCGCC,-0.415
9,TACGCACA,0.401
10,CGACGTCA,0.486
11,ATAGCACG,-0.0293
12,GGTGATGA,0.18
13,CGATTGTC,0.0842
14,GAAGTTGC,-0.0684
15,CTACGTTC,0.272
16,AGTCAGAG,-0.142
17,ATTCACTG,0.0188
18,CTCGTCAG,0.176
19,CATTGACC,0.114
20,TCTCGTCA,0.365
21,CCTACAGG,-0.365
22,TATCGCCA,0.0834
23,CCAGAGAA,0.0433
24,GATTACCC,-0.0418
25,ACTTCGAT,0.0534

row,Sequence,PBM E-score
1,AATACGTC,0.464
2,ACGTACGA,0.414
3,CGTATTTC,0.367
4,GCGTGGTA,-0.0393
5,GGACCCTA,-0.273
6,GCGTATTA,0.333
7,ACGTGGCA,0.297
8,CTGCCATA,-0.0751
9,GTCATCAA,0.33
10,CGTAAACA,0.374
11,AGTCGCGG,-0.312
12,ACAGTCCG,-0.182
13,CACACGTA,0.45
14,CGGCATGA,0.11
15,GATACGCA,0.351
16,CACTTGAC,0.186
17,CATTTTCC,0.122
18,CCGATTCC,-0.0807
19,ACGTGATG,0.442
20,GCTACGCA,0.294
21,GGGTTGCA,-0.00077
22,ACGTGGGC,0.347
23,ATGCGTTA,0.247
24,CCGTCGAC,-0.145
25,CCTGGCGC,-0.133

row,Sequence,PBM E-score
1,CACAGTGC,-0.182
2,AAGTGACT,-0.0253
3,ACTTGAAA,0.0359
4,ACGCAAGC,0.327
5,ACGACGAG,0.00694
6,CCTCATCC,-0.292
7,GACGTACA,0.446
8,ATGGACAC,0.0118
9,AATGACTA,0.0941
10,ATGAAGGA,0.0878
11,ACGTTAAG,0.325
12,GTCACGCA,0.25
13,GTGACGGA,0.174
14,ACAAGTTG,-0.041
15,AGCGTTAT,0.0494
16,GCCGAGAC,-0.218
17,ATTCTTGC,0.0625
18,TAAACGTA,0.42
19,AAGGTAAG,-0.00253
20,ATACTTAG,-0.0209
21,CCGTCAGC,-0.127
22,AGAGTCAT,-0.0362
23,CTCGTAAG,0.243
